6 molecules from PubChem BioAssay (Tox21) can be followed below.

Each structure is given as a SMILES string. Calls of active or inactive are those of the source. Unless noted, calls come from the whole dose curve.

The target in assay [1] is Acetylcholinesterase (Homo sapiens) (UniProt P22303). Put plainly: Acetylcholinesterase (AChE) small molecule antagonists: enzyme-based qHTS assay (AID 1347397). Note: nearly all actives have a fitted effect of over 55% in size. Conditions: Potency: AChE enzyme activity inhibition; outcome: AChE enzyme activity inhibition. In a few lines: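 rhAChE 50 mU/mL (dispensed) + cpd or DMSO, 30 min RT; add DTNB/acetylthiocholine cocktail, 10 min RT; colorimetric thiocholine readout. qHTS, 1536-well format.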
(Quantitative high-throughput screening tests each substance at several concentrations.)

The target is the same in assay [2]. Description: Acetylcholinesterase (AChE) small molecule antagonists: fluorescence cell-based qHTS assay (AID 1347398). Note: nearly all actives have a fitted effect of over 50% in size. As to conditions: Potency: AChE activity; outcome: AChE activity. In a few lines:
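Read-out is Thiolite Green fluorescence at Ex/Em = 490/520 nm, formed by reaction with thiocholine released when cellular AChE in SH-SY5Y cells hydrolyzes acetylthiocholine. Compounds were preincubated 30 min at 37 C before substrate.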

Assay [3] has the same target. Description: Acetylcholinesterase (AChE) small molecule antagonists: enzyme-based qHTS assay with human liver microsomes (AID 1347399). Note: nearly all actives have a fitted effect of over 60% in size. Conditions: Potency: qHTS inhibition; outcome: qHTS inhibition. In a few lines: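 Recombinant human AChE (50 mU/mL in the enzyme mix) and human liver microsomes (0.25 mg/mL final) were preincubated with compound and NADPH (0.25 mg/mL final) for 30 min at 37 C. Acetylthiocholine/DTNB was then added; thiocholine was read colorimetrically after 10 min at room temperature.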

Assay [4] in a line: qHTS assay for small molecule agonists of the p53 signaling pathway - cell viability (AID 651633). Note: potency is the fitted concentration of half-maximal effect; nearly all actives have a fitted effect of over 30% in size. In a few lines:
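Viability counter-read: CellTiter-Glo luminescence (30 min, room temperature) in the same p53RE-bla plates. These plates had been exposed to compounds for 16 h at 37 C.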

Assay [5] is described as follows: qHTS assay for small molecules that induce genotoxicity in human embryonic kidney cells expressing luciferase-tagged ATAD5 - cell viability (AID 651634). Note: potency is the fitted concentration of half-maximal effect; nearly all actives have a fitted effect of over 25% in size. Summed up:
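HEK293T cells carrying luciferase-tagged ATAD5, 2,000 cells/well, exposed to compound for 15.5 hr at 37C. Viability read as live-cell protease activity by CellTiter-Fluor fluorescence after 30 min at 37C.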

Assay [6] is described as follows: qHTS assay for small molecule disruptors of the mitochondrial membrane potential - cell viability (AID 720634).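 Note: human HepG2 liver cancer cells; series mostly up to about 83 µM; nearly all actives have a fitted effect of over 20% in size.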 Summed up:
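HepG2 cells, 2,000 per well, attached overnight, then treated 1 hr at 37 C, 5% CO2. Viability read as ATP by CellTiter-Glo luminescence after 30 min at room temperature. Read in the same wells as the m-MPI membrane-potential dye assay.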

Assay [7] can be described thus: qHTS assay for small molecule disruptors of the mitochondrial membrane potential (AID 720635; active = well fitted curve in the direction sought with a large enough effect in the repeat runs; inconclusive = weak or mixed curves; inactive = no such curve, though single readings can be large; an effect the other way counts as inactive or inconclusive; note: potency is the fitted concentration of half-maximal effect). In a few lines:
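Mitochondrial membrane potential tracked with Mito-MPS dye, red aggregates (ex 540/em 590 nm) against green monomers (ex 490/em 535 nm). Compound treatment 1 hr at 37C, dye 30 min in HepG2.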

Assay [8] in a line: qHTS assay to test for compound auto fluorescence at 590 nm (red) in HepG2 cells (AID 720674; active = well fitted curve in the direction sought with a large enough effect in the repeat runs; inconclusive = weak or mixed curves; inactive = no such curve, though single readings can be large; an effect the other way counts as inactive or inconclusive). Summed up: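 We screened compounds on adherent HepG2 cells, incubating them for an hour at 37 C in 5% CO2 before reading emission at 590 nm under 540 nm excitation; values reflect equivalence to Rose Bengal sodium fluorescence.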
Assay [9] is described as follows: qHTS assay to test for compound auto fluorescence at 535 nm (green) in HepG2 cells (AID 720675; active = well fitted curve in the direction sought with a large enough effect in the repeat runs; inconclusive = weak or mixed curves; inactive = no such curve, though single readings can be large; an effect the other way counts as inactive or inconclusive).
Assay [10] can be described thus: qHTS assay to test for compound auto fluorescence at 460 nm (blue) in HEK293 cells (AID 720678; active = well fitted curve in the direction sought with a large enough effect in the repeat runs; inconclusive = weak or mixed curves; inactive = no such curve, though single readings can be large; an effect the other way counts as inactive or inconclusive). In a few lines: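 HEK293, 2,000 cells/well, 10% dialyzed FBS; attach 4-5 hr 37C; pin compound or DMSO; o/n 37C/5% CO2; fluorescence 405/460 nm; triamterene-equivalent units.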
The nature of assay [11]: qHTS assay to test for compound auto fluorescence at 590 nm (red) in HEK293 cells (AID 720679; active = well fitted curve in the direction sought with a large enough effect in the repeat runs; inconclusive = weak or mixed curves; inactive = no such curve, though single readings can be large; an effect the other way counts as inactive or inconclusive). In a few lines:
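Intensity at 540nm excitation and 590nm emission is reported as Rose Bengal sodium-equivalent autofluorescence. Measurements followed overnight exposure (37C, 5% CO2) of HEK293 cells, 2,000 per well, to 23 nL compound.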

The nature of assay [12]: qHTS assay to test for compound auto fluorescence at 535 nm (green) in HEK293 cells (AID 720680; active = well fitted curve in the direction sought with a large enough effect in the repeat runs; inconclusive = weak or mixed curves; inactive = no such curve, though single readings can be large; an effect the other way counts as inactive or inconclusive).
Assay [13] can be described thus: qHTS assay to test for compound auto fluorescence at 460 nm (blue) in HEK293 cell free culture (AID 720681; active = well fitted curve in the direction sought with a large enough effect in the repeat runs; inconclusive = weak or mixed curves; inactive = no such curve, though single readings can be large; an effect the other way counts as inactive or inconclusive). In a few lines: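 Blue fluorescence (Ex 405/Em 460 nm, triamterene-equivalent) was read immediately after pin transfer of compound or DMSO into medium (DMEM, 10% FBS) without cells.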
Assay [14] is described as follows: qHTS assay to test for compound auto fluorescence at 535 nm (green) in HEK293 cell free culture (AID 720682; active = well fitted curve in the direction sought with a large enough effect in the repeat runs; inconclusive = weak or mixed curves; inactive = no such curve, though single readings can be large; an effect the other way counts as inactive or inconclusive). In a few lines: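 Green-channel intensity (Ex/Em 485/535 nm) was recorded from compound-treated wells containing only DMEM with 10% FBS. Fluorescein provided the equivalency standard.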
Assay [15] in a line: qHTS assay to test for compound auto fluorescence at 590 nm (red) in HEK293 cell free culture (AID 720683; active = well fitted curve in the direction sought with a large enough effect in the repeat runs; inconclusive = weak or mixed curves; inactive = no such curve, though single readings can be large; an effect the other way counts as inactive or inconclusive). In a few lines:
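Red-channel autofluorescence of compounds in culture medium (DMEM, 10% FBS), no cells, measured at 540/590 nm. Rose Bengal sodium is the reference fluorophore for equivalence.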

Assay [16] is described as follows: qHTS assay to test for compound auto fluorescence at 590 nm (red) in HepG2 cell free culture (AID 720684; active = well fitted curve in the direction sought with a large enough effect in the repeat runs; inconclusive = weak or mixed curves; inactive = no such curve, though single readings can be large; an effect the other way counts as inactive or inconclusive). Summed up: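 Steps: dispense MEM/10% FBS medium, no cells; pin compound or DMSO vehicle; read red channel, Ex/Em 540/590 nm. Output given as Rose Bengal sodium equivalents.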
The nature of assay [17]: qHTS assay to test for compound auto fluorescence at 460 nm (blue) in HepG2 cell free culture (AID 720685; active = well fitted curve in the direction sought with a large enough effect in the repeat runs; inconclusive = weak or mixed curves; inactive = no such curve, though single readings can be large; an effect the other way counts as inactive or inconclusive). Summed up: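 Compound (23 nL) or DMSO pinned into cell-free MEM with 10% FBS; blue fluorescence read at 405/460 nm excitation/emission, expressed as auto-fluorescence equivalency to triamterene.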
Assay [18] in a line: qHTS assay to test for compound auto fluorescence at 535 nm (green) in HepG2 cell free culture (AID 720686; active = well fitted curve in the direction sought with a large enough effect in the repeat runs; inconclusive = weak or mixed curves; inactive = no such curve, though single readings can be large; an effect the other way counts as inactive or inconclusive).
Assay [19] in a line: qHTS assay to test for compound auto fluorescence at 460 nm (blue) in HepG2 cells (AID 720687; active = well fitted curve in the direction sought with a large enough effect in the repeat runs; inconclusive = weak or mixed curves; inactive = no such curve, though single readings can be large; an effect the other way counts as inactive or inconclusive). Summed up: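 Blue-channel autofluorescence (Ex/Em 405/460 nm, triamterene-equivalent) was measured after 1 hr compound exposure at 37 C, 5% CO2. Cells were HepG2, plated overnight at 37 C in MEM plus 10% FBS.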
Assay [20] in a line: qHTS assay to identify small molecule antagonists of the glucocorticoid receptor (GR) signaling pathway - cell viability counter screen (AID 720693; active = well fitted curve in the direction sought with a large enough effect in the repeat runs; inconclusive = weak or mixed curves; inactive = no such curve, though single readings can be large; an effect the other way counts as inactive or inconclusive; note: potency is the fitted concentration of half-maximal effect; nearly all actives have a fitted effect of over 55% in size).
A short description of assay [21]: qHTS assay to identify small molecule antagonists of the androgen receptor (AR) signaling pathway - cell viability counter screen (AID 743033; active = well fitted curve in the direction sought with a large enough effect in the repeat runs; inconclusive = weak or mixed curves; inactive = no such curve, though single readings can be large; an effect the other way counts as inactive or inconclusive; note: potency is the fitted concentration of half-maximal effect; nearly all actives have a fitted effect of over 45% in size).
For assay [22], the target named is Androgen receptor (Homo sapiens) (UniProt P10275). Put plainly: qHTS assay to identify small molecule agonists of the androgen receptor (AR) signaling pathway using the MDA cell line (AID 743040; active = well fitted curve in the direction sought with a large enough effect in the repeat runs; inconclusive = weak or mixed curves; inactive = no such curve, though single readings can be large; an effect the other way counts as inactive or inconclusive; note: nearly all actives have a fitted effect of over 20% in size). Summed up:
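Cells plated, 5 h at 37C/0% CO2; compound or DMSO pinned; 16 h at 37C; ONE-Glo added; luminescence measured after 30 min at room temperature. Reporter line: MDA-kb2 with MMTV-luciferase responsive to AR and GR.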

Assay [23] can be described thus: qHTS assay to identify small molecule antagonists of the androgen receptor (AR) signaling pathway using the MDA cell line - cell viability counter screen (AID 743041; active = well fitted curve in the direction sought with a large enough effect in the repeat runs; inconclusive = weak or mixed curves; inactive = no such curve, though single readings can be large; an effect the other way counts as inactive or inconclusive; note: potency is the fitted concentration of half-maximal effect; nearly all actives have a fitted effect of over 45% in size). In a few lines:
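Cells were plated at 3,000 per well and left 5 h. Compounds in DMSO were then pinned in, followed by R1881. After 16 h at 37C, CellTiter-Fluor fluorescence gave viability.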

The target of assay [24] is Androgen receptor (Homo sapiens) (UniProt P10275). Put plainly: qHTS assay to identify small molecule antagonists of the androgen receptor (AR) signaling pathway using the MDA cell line (AID 743042; active = well fitted curve in the direction sought with a large enough effect in the repeat runs; inconclusive = weak or mixed curves; inactive = no such curve, though single readings can be large; an effect the other way counts as inactive or inconclusive; note: potency is the fitted concentration of half-maximal effect; nearly all actives have a fitted effect of over 55% in size). Summed up:
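Antagonist mode: compounds plus R1881 agonist added to MDA-kb2 AR-luc cells, incubated 16 h at 37C. Luciferase reporter luminescence quantified, with multiplexed CellTiter-Fluor readout for cell viability.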

The nature of assay [25]: qHTS assay to identify small molecule antagonists of the thyroid receptor (TR) signaling pathway - cell viability counter screen (AID 743064; active = well fitted curve in the direction sought with a large enough effect in the repeat runs; inconclusive = weak or mixed curves; inactive = no such curve, though single readings can be large; an effect the other way counts as inactive or inconclusive; note: potency is the fitted concentration of half-maximal effect; nearly all actives have a fitted effect of over 50% in size). Summed up: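 In rat pituitary GH3.TRE-Luc reporter cells co-exposed to compound and 1 nM T3 for 23.5 h, cytotoxicity was assessed with CellTiter-Fluor in the same wells, read by fluorescence.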
Assay [26] can be described thus: qHTS assay to identify small molecule antagonists of the thyroid receptor (TR) signaling pathway (AID 743065; active = well fitted curve in the direction sought with a large enough effect in the repeat runs; inconclusive = weak or mixed curves; inactive = no such curve, though single readings can be large; an effect the other way counts as inactive or inconclusive; note: potency is the fitted concentration of half-maximal effect; nearly all actives have a fitted effect of over 55% in size). Summed up: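 Antagonism measured as loss of luciferase signal in GH3 cells stably carrying a TRE-luciferase reporter, co-treated with compound and T3 (1 nM final) for 23.5 h at 37 C. Viability was read in the same well by CellTiter-Fluor.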
A short description of assay [27]: qHTS assay to identify small molecule antagonists of the estrogen receptor alpha (ER-alpha) signaling pathway - cell viability counter screen (AID 743074).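 Note: HEK293 cells carrying ER-alpha-UAS-bla reporter stimulated with 17beta-estradiol; potency is the fitted concentration of half-maximal effect; nearly all actives have a fitted effect of over 45% in size.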
Assay [28] addresses Estrogen receptor (Homo sapiens) (UniProt P03372). Put plainly: qHTS assay to identify small molecule agonists of the estrogen receptor alpha (ER-alpha) signaling pathway (AID 743075).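 Note: HEK293 GripTite cells with ER-alpha and UAS-driven beta-lactamase reporter; potency is the fitted concentration of half-maximal effect.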
For assay [29], the target named is Aryl hydrocarbon receptor (Homo sapiens) (UniProt P35869). Put plainly: qHTS assay to identify small molecule that activate the aryl hydrocarbon receptor (AhR) signaling pathway (AID 743085; active = well fitted curve in the direction sought with a large enough effect in the repeat runs; inconclusive = weak or mixed curves; inactive = no such curve, though single readings can be large; an effect the other way counts as inactive or inconclusive;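 note: HG2L7.5c1 human HepG2 liver cells with stably integrated DRE-driven firefly reporter; series mostly up to about 70 µM; nearly all actives have a fitted effect of over 15% in size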). Summed up: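 AhR agonist activity is inferred from enhanced light output of a DRE-controlled firefly luciferase reporter in HepG2 cells, measured with ONE-Glo following 24 h treatment at 37C.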

The nature of assay [30]: qHTS assay to identify small molecule that activate the aryl hydrocarbon receptor (AhR) signaling pathway - cell viability counter screen (AID 743086; active = well fitted curve in the direction sought with a large enough effect in the repeat runs; inconclusive = weak or mixed curves; inactive = no such curve, though single readings can be large; an effect the other way counts as inactive or inconclusive; note: potency is the fitted concentration of half-maximal effect; nearly all actives have a fitted effect of over 45% in size). Summed up: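 Cytotoxicity counter screen: CellTiter-Fluor signal (30 min, 37 C) in 4000 HepG2 cells/well carrying the DRE-luciferase reporter, following 24 h compound exposure at 37 C.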

Chain of Acetylcholinesterase (Homo sapiens) (P22303 whole entry, looked up): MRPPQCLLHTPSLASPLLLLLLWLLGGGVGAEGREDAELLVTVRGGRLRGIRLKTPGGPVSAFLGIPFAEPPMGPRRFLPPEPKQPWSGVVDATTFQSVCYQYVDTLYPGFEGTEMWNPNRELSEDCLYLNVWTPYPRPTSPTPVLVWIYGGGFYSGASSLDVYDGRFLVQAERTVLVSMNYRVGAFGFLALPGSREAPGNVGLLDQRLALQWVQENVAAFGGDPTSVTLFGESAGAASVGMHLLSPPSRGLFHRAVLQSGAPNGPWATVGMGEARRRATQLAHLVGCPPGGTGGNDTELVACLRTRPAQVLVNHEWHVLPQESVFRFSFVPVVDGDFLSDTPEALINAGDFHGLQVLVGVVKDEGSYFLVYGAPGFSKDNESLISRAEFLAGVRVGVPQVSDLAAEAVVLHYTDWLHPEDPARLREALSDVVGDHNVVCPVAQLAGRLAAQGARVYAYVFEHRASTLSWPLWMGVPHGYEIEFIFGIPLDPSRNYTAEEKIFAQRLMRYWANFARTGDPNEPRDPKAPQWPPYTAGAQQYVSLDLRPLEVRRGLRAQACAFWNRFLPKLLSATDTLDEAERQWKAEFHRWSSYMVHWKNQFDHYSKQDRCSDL
Chain of Androgen receptor (Homo sapiens) (P10275 whole entry, looked up): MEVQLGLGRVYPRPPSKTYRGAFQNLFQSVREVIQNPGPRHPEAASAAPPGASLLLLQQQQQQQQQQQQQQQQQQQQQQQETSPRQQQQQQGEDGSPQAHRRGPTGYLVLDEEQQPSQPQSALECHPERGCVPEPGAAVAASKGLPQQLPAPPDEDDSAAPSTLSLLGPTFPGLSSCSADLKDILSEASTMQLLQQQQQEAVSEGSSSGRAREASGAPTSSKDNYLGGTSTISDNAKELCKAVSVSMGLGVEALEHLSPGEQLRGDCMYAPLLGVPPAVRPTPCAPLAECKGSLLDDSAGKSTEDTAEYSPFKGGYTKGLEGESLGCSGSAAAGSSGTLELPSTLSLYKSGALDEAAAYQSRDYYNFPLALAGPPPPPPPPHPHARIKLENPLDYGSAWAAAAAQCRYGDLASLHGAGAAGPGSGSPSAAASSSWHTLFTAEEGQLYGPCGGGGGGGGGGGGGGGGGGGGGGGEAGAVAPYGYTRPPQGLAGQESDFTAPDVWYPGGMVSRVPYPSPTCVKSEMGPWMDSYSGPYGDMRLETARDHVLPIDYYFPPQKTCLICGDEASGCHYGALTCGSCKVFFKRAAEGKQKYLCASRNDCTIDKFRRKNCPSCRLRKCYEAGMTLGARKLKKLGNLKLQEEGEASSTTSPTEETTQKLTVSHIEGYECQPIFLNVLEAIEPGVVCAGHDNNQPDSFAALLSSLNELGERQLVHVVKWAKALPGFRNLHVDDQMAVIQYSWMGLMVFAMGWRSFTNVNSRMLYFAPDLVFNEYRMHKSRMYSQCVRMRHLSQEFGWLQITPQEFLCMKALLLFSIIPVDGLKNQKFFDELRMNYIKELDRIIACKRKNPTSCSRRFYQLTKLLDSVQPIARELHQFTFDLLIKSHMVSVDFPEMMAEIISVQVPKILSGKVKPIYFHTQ
Chain of Aryl hydrocarbon receptor (Homo sapiens) (P35869 whole entry, looked up): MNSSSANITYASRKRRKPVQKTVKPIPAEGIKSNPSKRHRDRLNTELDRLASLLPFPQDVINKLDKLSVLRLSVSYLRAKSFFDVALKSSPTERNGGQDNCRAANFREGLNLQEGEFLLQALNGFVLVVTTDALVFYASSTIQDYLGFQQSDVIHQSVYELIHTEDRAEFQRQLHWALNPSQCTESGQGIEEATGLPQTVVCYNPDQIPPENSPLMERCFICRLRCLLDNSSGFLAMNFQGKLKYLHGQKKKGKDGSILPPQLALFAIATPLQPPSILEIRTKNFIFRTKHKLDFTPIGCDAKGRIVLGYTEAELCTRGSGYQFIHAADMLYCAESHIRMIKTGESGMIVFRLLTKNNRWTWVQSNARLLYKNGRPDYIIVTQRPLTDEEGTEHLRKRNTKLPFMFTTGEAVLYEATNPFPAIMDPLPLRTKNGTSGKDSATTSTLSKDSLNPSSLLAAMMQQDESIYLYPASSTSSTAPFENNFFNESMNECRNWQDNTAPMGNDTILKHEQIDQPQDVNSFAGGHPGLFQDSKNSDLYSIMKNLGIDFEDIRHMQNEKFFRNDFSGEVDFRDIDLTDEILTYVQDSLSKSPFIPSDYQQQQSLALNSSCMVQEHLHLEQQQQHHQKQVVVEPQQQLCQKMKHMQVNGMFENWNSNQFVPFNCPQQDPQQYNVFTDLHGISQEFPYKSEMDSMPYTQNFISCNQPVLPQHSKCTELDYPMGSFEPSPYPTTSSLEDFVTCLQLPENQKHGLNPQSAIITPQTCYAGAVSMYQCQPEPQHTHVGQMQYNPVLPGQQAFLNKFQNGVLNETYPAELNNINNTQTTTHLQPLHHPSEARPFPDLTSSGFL
Chain of Estrogen receptor (Homo sapiens) (P03372 whole entry, looked up): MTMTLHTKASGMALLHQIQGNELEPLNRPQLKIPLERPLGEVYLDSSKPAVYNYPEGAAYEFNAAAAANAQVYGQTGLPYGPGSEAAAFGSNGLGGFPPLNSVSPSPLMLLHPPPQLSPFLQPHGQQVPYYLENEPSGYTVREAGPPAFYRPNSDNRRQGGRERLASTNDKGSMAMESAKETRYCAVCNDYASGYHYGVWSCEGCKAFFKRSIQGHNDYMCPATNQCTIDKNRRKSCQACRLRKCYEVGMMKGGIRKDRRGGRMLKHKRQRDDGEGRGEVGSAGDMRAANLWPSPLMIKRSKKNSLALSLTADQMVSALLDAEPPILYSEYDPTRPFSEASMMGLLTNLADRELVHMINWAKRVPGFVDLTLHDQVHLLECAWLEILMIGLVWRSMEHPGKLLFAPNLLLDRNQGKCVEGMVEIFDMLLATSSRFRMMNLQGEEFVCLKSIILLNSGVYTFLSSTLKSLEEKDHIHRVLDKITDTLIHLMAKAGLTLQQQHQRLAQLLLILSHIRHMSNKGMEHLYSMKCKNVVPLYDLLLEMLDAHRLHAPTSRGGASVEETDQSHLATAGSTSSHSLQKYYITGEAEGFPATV

Take `C=C1C(=C/C=C2\CCC[C@]3(C)[C@@H]([C@H](C)/C=C/[C@@H](O)C4CC4)CC[C@@H]23)C[C@@H](O)C[C@@H]1O`: the Potency entry in assay [1], in assay [2] and in assay [3] was “inactive” throughout.
Turning to `CCC(C)CO` (configuration not stated), the Potency entry in [1], in [2] and in assay [3] was “inactive” throughout.
With `O=C(O)CNc1ccccc1`, the Potency result in [1], in assay [2] and in assay [3] was “inactive” throughout.
For `OC[C@@H](O)[C@@H](O)[C@H](O)[C@H](O)CO`, the Potency result in assay [1], in assay [2] and in assay [3] was “inactive” in each case.
As for `CCC(=O)/C=C/C1C(C)=CCCC1(C)C` (configuration not stated), the Potency result in assay [1], in assay [2] and in [3] was “inactive” throughout.
`COC(=O)[C@]12CCC(C)(C)C[C@H]1[C@H]1C(=O)C=C3[C@@]4(C)C=C(C#N)C(=O)C(C)(C)[C@@H]4CC[C@@]3(C)[C@]1(C)CC2`: the Potency is 1.33 µM (active) in assay [4]; 2.98 µM (active) in [5]; 3.76 µM (active) in assay [7]; 1.07 µM (active) in [20]; 4.25 µM (active) in assay [21]; 6.68 µM (active) in assay [23]. Further, the Potency in assay [24] is 2.37 µM (active); in assay [25] it was 1.68 µM (active); in assay [26], 0.473 µM (active); in assay [27], 3.38 µM (active); in assay [28], 3.01 µM [inconclusive] (active); in assay [30] it was 3.76 µM (active). The Potency entry in [6], in assay [9], in assay [10], in assay [12], in assay [13] and in assay [14] was “inactive” each time. The Potency result in assay [17], in assay [18], in [19], in assay [22] and in assay [29] was “inactive” throughout. Besides, the call in assay [8], in assay [11], in assay [15] and in [16] was inactive.
